In the library only some 1.5% were active in any assay of this set; here they are far more common.
TLR4 MyD88 comp: TLR4-MyD88 interaction inhibition in cells; inhibition, % at 8.4 µM; O00206+Q99836; HeLa CL3-4 TLR4/MyD88 BLA complementation, FRET ratio; 200,000 compounds, 0.18% hits; in the data active means inhibition above about 25%
TLR9-MyD88 block: inhibitors of human TLR9-MyD88 binding; CHO BLA complementation TLR9-MyD88, CCF4 FRET ratio; 340,000 compounds, 0.21% hits; AID 504734; Q9NR96+Q99836; inhibition, % at 4.98 µM;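 active means inhibition above the mean over all tested compounds plus 3 SD, cut at about 21% in these data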
NTR1 agonist: activates human neurotensin receptor 1. NTR1-U2OS beta-arrestin-GFP spot imaging, agonist mode. activation, % at 20 µM. 330,000 compounds, 0.17% hits. AID 493036;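 active means activation at or above 40% of the spot to cytoplasm intensity ratio, with at least 20 cells analyzed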
ABHD5 PLIN5 PPI: blocks binding of human ABHD5 to perilipin-5 | Q00G26+Q8WTS1 | Split G. princeps luciferase complementation, luminescence, 4 h | inhibition, % at 4 µM | 360,000 compounds, 0.78% hits;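 active means inhibition above the mean inhibition across every tested compound plus 3 SD, cut at about 22% in these data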
Beta2AR agonist: human beta-2 adrenergic receptor agonism by FAP; P07550; Am2.2-beta2AR cells, FAP receptor internalization, flow cytometry; response, % (no concentration beside the values); 340,000 compounds, 0.43% hits;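 active means response above a set limit, near 3 SD of response in nonfluorescent compounds, cut at about 42% in these data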
NOD2-RIPK2 inh: NOD2-RIPK2 protein interaction inhibition. O43353. CHO BLA complementation NOD2-RIPK2, CCF4 ratio. inhibition, % at 4.98 µM. 360,000 compounds, 0.38% hits. AID 624267; in the data active means inhibition above about 21%
Target sequence (O43353 whole entry, looked up): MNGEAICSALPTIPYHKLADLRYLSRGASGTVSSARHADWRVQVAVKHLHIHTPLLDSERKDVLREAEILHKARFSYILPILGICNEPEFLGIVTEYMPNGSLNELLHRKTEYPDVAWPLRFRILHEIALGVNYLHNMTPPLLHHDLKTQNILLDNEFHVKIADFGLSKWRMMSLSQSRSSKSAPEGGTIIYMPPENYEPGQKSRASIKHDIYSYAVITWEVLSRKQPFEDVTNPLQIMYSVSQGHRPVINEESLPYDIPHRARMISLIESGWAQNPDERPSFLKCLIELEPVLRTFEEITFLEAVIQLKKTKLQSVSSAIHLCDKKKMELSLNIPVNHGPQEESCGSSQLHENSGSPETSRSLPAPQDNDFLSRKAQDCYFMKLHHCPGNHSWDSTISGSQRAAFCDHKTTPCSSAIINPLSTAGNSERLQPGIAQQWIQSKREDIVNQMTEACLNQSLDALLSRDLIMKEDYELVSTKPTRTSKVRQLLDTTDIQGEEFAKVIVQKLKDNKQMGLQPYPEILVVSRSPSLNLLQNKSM
TLR4-MyD88 conf: TLR4-MyD88 interaction inhibition confirmed; shares compounds with TLR4 MyD88 comp; HeLa CL3-4 BLA complementation, CCF4 FRET ratio; inhibition, % at 8.4 µM; 350 compounds, 50% hits; AID 941;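 active means mean inhibition across three repeat runs above about 25% carried over from the earlier screen, limit read from the data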
BLA inhibitor ct: inhibits beta-lactamase activity, counter-screen to TLR4-MyD88 binding inhibitors. HeLa BLA reporter, CCF4 FRET ratio. 350 compounds, 63% hits. inhibition, % at 8.4 µM. shares compounds with TLR4 MyD88 comp. AID 1237;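 active means mean inhibition over three repeats above about 26% taken from the earlier screen, limit read from the data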;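 further: HeLa cells stably expressing beta-lactamase reporter as counterscreen for TLR4-MyD88 inhibitors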
Of the large screens only hits and unclear results are named; the others gave an inactive call (follow-up assays come after a bar, where shown).

Fc1cccc(Cc2c(-c3ccc(Cl)cc3)nc3ccc(Br)cn23)c1	none (no result: TLR4 MyD88 comp, TLR9-MyD88 block, NTR1 agonist, Beta2AR agonist)
O=c1c(Cl)c(Cl)cnn1Cc1ccc(F)cc1	TLR4 MyD88 comp 26.7 | TLR4-MyD88 conf inactive | BLA inhibitor ct inactive
COc1ccccc1NS(=O)(=O)c1cc([N+](=O)[O-])ccc1N/N=C/c1c(C)[nH]c2ccccc12	TLR4 MyD88 comp 36.3 | TLR4-MyD88 conf inactive | BLA inhibitor ct 44.8
CCCNC(=O)C1(C)CCCN(C(=O)COCc2ccccc2)C1 (centres undefined)	none (no result: TLR4 MyD88 comp, TLR9-MyD88 block, NTR1 agonist, Beta2AR agonist)
CCC(=O)NC(c1ccc(C)cc1)c1cc([N+](=O)[O-])c2cccnc2c1O (centres undefined)	none (no result: NTR1 agonist)
CCn1c(SCC(=O)NCc2ccccc2)nc2nc3c(cc2c1=O)CCCC3	TLR4 MyD88 comp 25 | TLR4-MyD88 conf inactive | BLA inhibitor ct inactive
Cc1ccsc1CNC(=O)C1(C)CCN1C(C)C (centres undefined)	none (no result: TLR4 MyD88 comp, TLR9-MyD88 block, NTR1 agonist, Beta2AR agonist)
Cc1ccc(C)c(N(CC(=O)N/N=C/c2ccc(-c3ccc([N+](=O)[O-])cc3)o2)S(=O)(=O)c2ccccc2)c1	TLR4 MyD88 comp 54.9 | TLR4-MyD88 conf 57.5 | BLA inhibitor ct 86.5
COc1ccc(C2C=C(c3ccccc3)Nc3nc(NC(C)=O)nn32)cc1 (centres undefined)	TLR4 MyD88 comp 36 (no result: TLR9-MyD88 block, ABHD5 PLIN5 PPI, Beta2AR agonist, NOD2-RIPK2 inh) | TLR4-MyD88 conf 31 | BLA inhibitor ct 56
Cc1nc(N2CCN(C)CC2)c2sc(=S)n(-c3ccccc3)c2n1	none
CCOC(=O)C1=C(C)N=c2s/c(=C\c3ccc(OC(C)=O)c(OCC)c3)c(=O)n2C1/C=C/c1ccccc1 (centres undefined)	TLR4 MyD88 comp 54 | TLR4-MyD88 conf 26 | BLA inhibitor ct inactive
CCCNC(=O)c1ccc(COc2ccc(C)cc2)o1	none (no result: TLR4 MyD88 comp)
CC(=O)Oc1ccc2c(c1)Oc1cc(OC(C)=O)ccc1C21OC(=O)c2ccccc21	TLR4 MyD88 comp 63, TLR9-MyD88 block 71, NOD2-RIPK2 inh 76 | TLR4-MyD88 conf 70 | BLA inhibitor ct 93
c1ccc(-c2cn3nc(-c4ccccc4)c(-c4ccccc4)nc3n2)cc1	TLR4 MyD88 comp 51.8 | TLR4-MyD88 conf 43.5 | BLA inhibitor ct 72.9
CN(C)c1ccc(/C=C/C(O)=C2/C(=O)N(C)C3(C)CC2c2ccccc2O3)cc1 (centres undefined)	TLR4 MyD88 comp 48.6 (no result: TLR9-MyD88 block, NTR1 agonist, ABHD5 PLIN5 PPI, Beta2AR agonist, NOD2-RIPK2 inh) | TLR4-MyD88 conf 35.2 | BLA inhibitor ct 68.4
COc1cccc(/C=N/NC(N)=S)c1OCc1ccccc1Cl	none
O=C(c1[nH]c(C(F)(F)F)nc1-c1ccccc1)N1CCC2(CC1)C(=O)NCN2c1ccccc1	none (no result: TLR4 MyD88 comp, TLR9-MyD88 block, NTR1 agonist, Beta2AR agonist)
Cc1ccc(NC(=O)C2c3ccccc3-c3ccccc32)cc1	none (no result: TLR4 MyD88 comp, TLR9-MyD88 block, NTR1 agonist, Beta2AR agonist)
O=[N+]([O-])c1ccc(N/N=C/c2c[nH]c3ccccc23)c(S(=O)(=O)Nc2ccc(Cl)cc2)c1	TLR4 MyD88 comp 56.7 | TLR4-MyD88 conf 43.3 | BLA inhibitor ct 64.8
O=C(O)c1cccc(NC(=O)c2ccc3c(c2)C(=O)N(c2ccccc2)C3=O)c1	none (no result: TLR4 MyD88 comp)
CCOc1ccc(C(C)(C)C)cc1S(=O)(=O)N1CCOCC1	TLR4 MyD88 comp 27 | TLR4-MyD88 conf inactive | BLA inhibitor ct inactive
Cc1nn(-c2ccccc2)c2c1C(c1ccc(O)c(O)c1)N1C(=N2)C(Nc2ccccc2)=Nc2ccccc21 (centres undefined)	TLR4 MyD88 comp 57.0 | TLR4-MyD88 conf 52.2 | BLA inhibitor ct 89.1
CCCCNC(=O)CSc1nc2ccsc2c(=O)n1C1CCN(C(=O)OCC)CC1	TLR4 MyD88 comp 47.5 | TLR4-MyD88 conf inactive | BLA inhibitor ct inactive
CC1(C(=O)NS(=O)(=O)c2ccc(F)cc2F)CCN1C(=O)CC(c1ccccc1)c1ccccc1 (centres undefined)	none (no result: TLR4 MyD88 comp, TLR9-MyD88 block, NTR1 agonist, Beta2AR agonist)
COC(=O)c1ccc2c(=O)n(Cc3ccco3)c(SCC(=O)Nc3cc(C)on3)nc2c1	none
CN(Cc1ccccc1)C(=O)Cn1nnc(-c2ccccc2)c1COc1ccccc1	none (no result: TLR4 MyD88 comp, TLR9-MyD88 block, NTR1 agonist, Beta2AR agonist)
CCOc1ccc(C2C=C(c3ccc(F)cc3)Nc3ncnn32)cc1 (centres undefined)	TLR4 MyD88 comp 26 | TLR4-MyD88 conf inactive | BLA inhibitor ct 53
